# Data as given in PubChem BioAssay AID1159580 (chemical genetic matrix, 2015).
# The campaign covered roughly 5,500 compounds. About 2,000 (36%) were called active. Not shown: some 18% with an inconclusive outcome. The list shows a part of the results. A number with no mark means an inactive call. No stated cut-off is given here; in the data, active means normalized growth mostly below about 0.91 (no sharp cut-off); inconclusive means no clear call, values can overlap the other calls; inactive means mostly above about 0.92.
# Test: chemical genetic growth profiling, strain panel (AID 1159580);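 further: tested at 20 µM; growth read once vehicle control cultures reached saturation at 30 °C; 1 = growth at the plate median or of vehicle wells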
# Conditions: S. cerevisiae deletion strains, growth OD
smiles,measurement,setting,value
C=CCCCCCCCCCCCC(O)CC(O)COC(C)=O (configuration not stated) (tested in a mixture with another compound),normalized growth,"locus YAL013W, strain DEP1, stronger effect = lower value",0.943
same,normalized growth,"locus YAL021C, strain ccr4, stronger effect = lower value",1.01
same,normalized growth,"locus YAL026C, strain drs2, stronger effect = lower value",0.937
same,normalized growth,"locus YAL030W, strain snc1, stronger effect = lower value",0.963
same,normalized growth,"locus YBL061C, strain skt5, stronger effect = lower value",0.95
same,normalized growth,"locus YBR009C, strain hhf1, stronger effect = lower value",0.798 (active)
same,normalized growth,"locus YBR021W, strain FUR4, stronger effect = lower value",0.78 (active)
same,normalized growth,"locus YBR023C, strain chs3, stronger effect = lower value",0.891 (active)
same,normalized growth,"locus YBR171W, strain sec66, stronger effect = lower value",0.946
same,normalized growth,"locus YBR229C, strain ROT2, stronger effect = lower value",1
same,normalized growth,"locus YBR231C, strain swc5, stronger effect = lower value",0.971
same,normalized growth,"locus YBR279W, strain paf1, stronger effect = lower value",0.949
same,normalized growth,"locus YCL011C, strain gbp2, stronger effect = lower value",0.866 (active)
same,normalized growth,"locus YCL016C, strain dcc1, stronger effect = lower value",0.907 (active)
same,normalized growth,"locus YCL029C, strain bik1, stronger effect = lower value",0.951
same,normalized growth,"locus YCL061C, strain MRC1, stronger effect = lower value",0.936
same,normalized growth,"locus YCL069W, strain vba3, stronger effect = lower value",0.963
same,normalized growth,"locus YCR088W, strain abp1, stronger effect = lower value",0.978
same,normalized growth,"locus YDL005C, strain med2, stronger effect = lower value",0.955
same,normalized growth,"locus YDL035C, strain GPR1, stronger effect = lower value",0.907
same,normalized growth,"locus YDL040C, strain nat1, stronger effect = lower value",0.967
same,normalized growth,"locus YDL074C, strain BRE1, stronger effect = lower value",0.723 (active)
same,normalized growth,"locus YDL101C, strain DUN1, stronger effect = lower value",0.983
same,normalized growth,"locus YDL134C, strain PPH21, stronger effect = lower value",0.892
same,normalized growth,"locus YDL185W, strain tfp1, stronger effect = lower value",1.01
same,normalized growth,"locus YDL192W, strain arf1, stronger effect = lower value",0.875 (active)
same,normalized growth,"locus YDR001C, strain nth1, stronger effect = lower value",0.967
same,normalized growth,"locus YDR069C, strain doa4, stronger effect = lower value",1.02
same,normalized growth,"locus YDR101C, strain arx1, stronger effect = lower value",0.886 (active)
same,normalized growth,"locus YDR137W, strain rgp1, stronger effect = lower value",0.882
same,normalized growth,"locus YDR150W, strain NUM1, stronger effect = lower value",1.02
same,normalized growth,"locus YDR159W, strain sac3, stronger effect = lower value",0.947
same,normalized growth,"locus YDR162C, strain NBP2, stronger effect = lower value",0.999
same,normalized growth,"locus YDR195W, strain ref2",0.875
same,normalized growth,"locus YDR297W, strain sur2, stronger effect = lower value",0.962
same,normalized growth,"locus YDR318W, strain mcm21, stronger effect = lower value",0.911 (active)
same,normalized growth,"locus YDR334W, strain swr1, stronger effect = lower value",0.993
same,normalized growth,"locus YDR335W, strain msn5, stronger effect = lower value",0.969
same,normalized growth,"locus YDR388W, stronger effect = lower value",0.991
same,normalized growth,"locus YDR392W, strain spt3, stronger effect = lower value",0.329 (active)
same,normalized growth,"locus YDR502C, strain sam2, stronger effect = lower value",0.912 (active)
same,normalized growth,"locus YEL003W, strain gim4, stronger effect = lower value",0.95
same,normalized growth,"locus YEL037C, strain rad23, stronger effect = lower value",0.966
same,normalized growth,"locus YEL061C, strain CIN8 (second series), stronger effect = lower value",0.971
same,normalized growth,"locus YER015W, strain faa2, stronger effect = lower value",0.982
same,normalized growth,"locus YER016W, strain bim1, stronger effect = lower value",0.981
same,normalized growth,"locus YER110C, stronger effect = lower value",0.995
same,normalized growth,"locus YER111C, strain swi4, stronger effect = lower value",0.947
same,normalized growth,"locus YER155C, strain BEM2 (second series), stronger effect = lower value",0.877
same,normalized growth,"locus YER155C, strain BEM2, stronger effect = lower value",0.646 (active)
same,normalized growth,"locus YER167W, strain BCK2, stronger effect = lower value",0.979
same,normalized growth,"locus YFR010W, strain ubp6, stronger effect = lower value",0.974
same,normalized growth,"locus YGL078C, strain dbp3, stronger effect = lower value",0.933
same,normalized growth,"locus YGL086W, strain mad1, stronger effect = lower value",0.835 (active)
same,normalized growth,"locus YGL167C, strain pmr1, stronger effect = lower value",0.966
same,normalized growth,"locus YGL173C, strain kem1, stronger effect = lower value",0.941
same,normalized growth,"locus YGL227W, strain vid30, stronger effect = lower value",0.969
same,normalized growth,"locus YGL240W, strain doc1, stronger effect = lower value",0.952
same,normalized growth,"locus YGL248W, strain PDE1, stronger effect = lower value",0.89
same,normalized growth,"locus YGL253W, strain hxk2, stronger effect = lower value",0.847 (active)
same,normalized growth,"locus YGR135W, strain pre9, stronger effect = lower value",0.971
same,normalized growth,"locus YGR229C, strain SMI1, stronger effect = lower value",0.838
same,normalized growth,"locus YGR252W, strain gcn5, stronger effect = lower value",0.782
same,normalized growth,"locus YHR013C, strain ard1, stronger effect = lower value",1.16 [resistant] (active)
same,normalized growth,"locus YHR027C, strain rpn1, stronger effect = lower value",0.964
same,normalized growth,"locus YHR030C, strain SLT2, stronger effect = lower value",1.01
same,normalized growth,"locus YHR079C, strain IRE1 (second series), stronger effect = lower value",0.993
same,normalized growth,"locus YHR094C, strain hxt1, stronger effect = lower value",0.992
same,normalized growth,"locus YHR129C, strain ARP1, stronger effect = lower value",0.914 (active)
same,normalized growth,"locus YHR142W, strain chs7, stronger effect = lower value",0.714 (active)
same,normalized growth,"locus YHR200W, strain rpn10, stronger effect = lower value",0.938
same,normalized growth,"locus YIL066C, strain RNR3, stronger effect = lower value",0.921
same,normalized growth,"locus YIL073C, strain SPO22, stronger effect = lower value",1.05
same,normalized growth,"locus YIL125W, strain kgd1, stronger effect = lower value",0.908 (active)
same,normalized growth,"locus YIR030C, strain dcg1, stronger effect = lower value",0.972
same,normalized growth,"locus YJL092W, strain hpr5, stronger effect = lower value",0.973
same,normalized growth,"locus YJL095W, strain BCK1 (second series), stronger effect = lower value",0.905 (active)
same,normalized growth,"locus YJL095W, strain BCK1, stronger effect = lower value",0.827
same,normalized growth,"locus YJL115W, strain asf1, stronger effect = lower value",0.953
same,normalized growth,"locus YJL129C, strain trk1, stronger effect = lower value",0.802 (active)
same,normalized growth,"locus YJL134W, strain LCB3, stronger effect = lower value",1.02
same,normalized growth,"locus YJL154C, strain vps35, stronger effect = lower value",0.965
